Consider seven compounds from PubChem BioAssay (NCI).

Among the test systems are NCI-H23 lung; NCI-H226 lung; NCI-H322M lung; HOP-62 NSCLC; NCI-H460 lung; HOP-92 NSCLC; NCI-H522 lung; A549/ATCC NSCLC; 786-0 renal; COLO 205 colon; DU-145 prostate; K-562 leukemia; MALME-3M melanoma; MDA-MB-231 breast; RXF 393 renal; SF-268 CNS; SF-295 CNS; SF-539 CNS; UACC-257 melanoma; M14 melanoma.
Assay in all cases: NCI-60 one-dose screen, 48 h (100 = growth as untreated, 0 = no growth, -100 = all killed)
What all share (settings): 10 µM unless noted

Each structure is given as a SMILES string. This is part of a sample that, as a whole, favours compounds with a hit. Of some 83,000 tested, about 20% had one in any assay.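 Treatment: one concentration, 48 hours, 96-well format. Scoring: percent growth, with anything below 10 considered active.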 Values without a mark were called inactive. Active and inactive are the calls of the source.

For the compound `C=C1C(=O)O[C@@H]2C3C(=C(C)CC[C@@H]12)CC1O[C@]13C` (stereo not given in full), the growth was 82.9% [6.75 µM] with NCI-H23 lung; 88.2% [6.75 µM] in the assay on NCI-H226 lung; 95.8% [6.75 µM] in the assay on NCI-H322M lung; 94.1% [6.75 µM] with HOP-62 NSCLC; 101% [6.75 µM] in the assay on NCI-H460 lung; 102% [6.75 µM] with HOP-92 NSCLC. Moreover, the growth with NCI-H522 lung was -52.3% [6.75 µM] (active); with A549/ATCC NSCLC, 90.1% [6.75 µM]; with 786-0 renal, 83.1% [6.75 µM]; with COLO 205 colon, 87% [6.75 µM]; in the assay on DU-145 prostate it was 52.9% [6.75 µM]; in the assay on K-562 leukemia it was 49.6% [6.75 µM]. Further, the growth is 77.6% [6.75 µM] in the assay with MALME-3M melanoma; 93.5% [6.75 µM] with MDA-MB-231 breast; 91.6% [6.75 µM] in the assay on RXF 393 renal; 91.2% [6.75 µM] with SF-268 CNS; 102% [6.75 µM] in the assay with SF-295 CNS; 82.3% [6.75 µM] in the assay with SF-539 CNS. Besides, the growth was 70.4% [6.75 µM] with UACC-257 melanoma and 65.5% [6.75 µM] in the assay on M14 melanoma.

`O=C(NCCCCCCNC(=O)OCc1ccc2c(Cl)cc(Cl)c(O)c2n1)OCc1ccc2c(Cl)cc(Cl)c(O)c2n1`: the growth was -69.2% (active) with NCI-H23 lung; 1.25% (active) in the assay on NCI-H226 lung; 43.6% in the assay with NCI-H322M lung; -42.5% (active) in the assay with HOP-62 NSCLC; -30.7% (active) in the assay with NCI-H460 lung; -60.1% (active) in the assay on HOP-92 NSCLC. For the same compound, the growth with NCI-H522 lung is -57.4% (active); in the assay with A549/ATCC NSCLC, -39.6% (active); in the assay with 786-0 renal, -63.1% (active); with COLO 205 colon, -82.5% (active); in the assay on DU-145 prostate, -50.4% (active); in the assay with K-562 leukemia it was 1.59% (active). For the same compound, the growth in the assay with MALME-3M melanoma was -84.5% (active); with MDA-MB-231 breast it was -92.7% (active); in the assay with RXF 393 renal, -87% (active); in the assay with SF-268 CNS it was -50.7% (active); with SF-295 CNS it was 32.4%; in the assay with SF-539 CNS, -97.1% (active). In addition, the growth with UACC-257 melanoma was -29.3% (active); with M14 melanoma it was -38.7% (active).

On to `CN(C)C1CN(C(=O)c2cc(-c3ccc4ncnc(N5CCc6cc(F)c(Cl)cc65)c4c3)cnc2N)C1`, for which the growth in the assay with NCI-H23 lung is 23.9%; in the assay with NCI-H226 lung, 30.7%; with NCI-H322M lung it was 5.68% (active); in the assay with HOP-62 NSCLC, 16.5%; in the assay on NCI-H460 lung, 12.7%; in the assay on HOP-92 NSCLC, -15% (active). Besides, the growth with NCI-H522 lung is 16.3%; in the assay with A549/ATCC NSCLC it was 6.53% (active); in the assay with 786-0 renal, 7.47% (active); in the assay on COLO 205 colon, 20.4%; in the assay on DU-145 prostate, 9.86% (active); in the assay with K-562 leukemia it was 23.8%. Further, the growth with MALME-3M melanoma was -21.2% (active); with MDA-MB-231 breast it was 27.8%; in the assay on RXF 393 renal, -32% (active); in the assay with SF-268 CNS, 18.4%; in the assay with SF-295 CNS, 8.16% (active); with SF-539 CNS it was -1.35% (active). Besides, the growth with UACC-257 melanoma was 16.4%; in the assay with M14 melanoma it was 9.34% (active).

In the case of `Nc1c(Br)cc2c(c1Br)Cc1cc([N+](=O)[O-])ccc1-2`, the growth in the assay on NCI-H23 lung is 81.3%; in the assay with NCI-H226 lung, 69%; with NCI-H322M lung it was 98.4%; in the assay with HOP-62 NSCLC it was 90.3%; in the assay on NCI-H460 lung it was 83.2%; with HOP-92 NSCLC, 84.8%. For the same compound, the growth with NCI-H522 lung is 97%; in the assay on A549/ATCC NSCLC, 86.8%; in the assay with 786-0 renal, 109%; in the assay with COLO 205 colon it was 109%; with DU-145 prostate, 124%; in the assay with K-562 leukemia it was 69.5%. The growth was 67.3% with MALME-3M melanoma; 90.6% with MDA-MB-231 breast; 115% in the assay with RXF 393 renal; 103% in the assay with SF-268 CNS; 117% in the assay on SF-295 CNS; 99.4% in the assay on SF-539 CNS. In addition, the growth in the assay on UACC-257 melanoma is 93.5%; in the assay with M14 melanoma, 111%.

In the case of `Oc1ccc(-c2nc3ccc4[nH]ncc4c3c3c2CCCC3)c(F)c1`, the growth in the assay with NCI-H23 lung was 29.5%; in the assay with NCI-H226 lung it was 56.4%; with NCI-H322M lung, 37.8%; with HOP-62 NSCLC, 35.7%; with NCI-H460 lung, 29%; with HOP-92 NSCLC, 68.9%. Besides, the growth was -4.04% (active) in the assay with NCI-H522 lung; 15.7% in the assay on A549/ATCC NSCLC; 29.4% in the assay with 786-0 renal; 77.4% with COLO 205 colon; 37% with DU-145 prostate; 19.5% in the assay with K-562 leukemia. The growth with MALME-3M melanoma is 24.9%; with MDA-MB-231 breast it was 59.9%; with RXF 393 renal it was 16%; in the assay with SF-268 CNS it was 36.5%; in the assay with SF-295 CNS, 43.6%; with SF-539 CNS, 15.6%. The results for the growth with UACC-257 melanoma and with M14 melanoma were 44.5% and 16.7%, respectively.

In the case of `COc1cc(/C=C/C(=O)c2cc(OC)c(OC)c(OC)c2)ccc1Oc1nc2c(c(=O)n(C)c(=O)n2C)n1C`, the growth in the assay with NCI-H23 lung was -51.1% (active); in the assay with NCI-H226 lung, -35.4% (active); in the assay on NCI-H322M lung it was 0% (active); in the assay with HOP-62 NSCLC it was -40.8% (active); with NCI-H460 lung, -5.25% (active); in the assay on HOP-92 NSCLC it was 3.39% (active). The growth was -68.7% (active) in the assay with NCI-H522 lung; -13.2% (active) in the assay with A549/ATCC NSCLC; -87.4% (active) in the assay on 786-0 renal; -77% (active) in the assay with COLO 205 colon; 7.64% (active) with DU-145 prostate; 10.2% with K-562 leukemia. For the same compound, the growth in the assay on MALME-3M melanoma was -26.8% (active); with MDA-MB-231 breast, 9.39% (active); with RXF 393 renal it was -89.4% (active); with SF-268 CNS, 11.9%; in the assay on SF-295 CNS, -10.1% (active); in the assay with SF-539 CNS, -24.9% (active). Moreover, the results for the growth in the assay with UACC-257 melanoma and with M14 melanoma were 40.8% and -28.5% (active), respectively.

With `COCCn1cc(-c2csc(-c3c[nH]c4ccc(F)cc34)n2)c2cccnc21`, the growth in the assay with NCI-H23 lung was 34.8%; with NCI-H226 lung it was 57.5%; in the assay with NCI-H322M lung, 63.2%; in the assay with HOP-62 NSCLC, 44%; in the assay on NCI-H460 lung, 15.1%; with HOP-92 NSCLC, 38%. In addition, the growth is -11.7% (active) in the assay on NCI-H522 lung; 22.1% with A549/ATCC NSCLC; 40.4% in the assay on 786-0 renal; 11.5% with COLO 205 colon; 64.6% in the assay on DU-145 prostate; 8.38% (active) in the assay with K-562 leukemia. The growth was 45% with MALME-3M melanoma; 27.5% with MDA-MB-231 breast; 65% in the assay on RXF 393 renal; 46.5% in the assay with SF-268 CNS; 16.1% with SF-295 CNS; 46.8% with SF-539 CNS. For the same compound, the results for the growth with UACC-257 melanoma and in the assay with M14 melanoma were 36.5% and 13.2%, respectively.
